Our source for the log2 fold change values is the supplement of paper PMC10849652.

Common to all, as to assay: log2 fold change, soluble protein after heating vs DMSO (PISA); higher = thermal stabilisation; K562 lysate, 10 uM; active = over 0.2 and 3.5 SD of the protein, either way, in both replicates (recomputed)
Compound in assay [1]: C1=CC=C(C=C1)[C@H](COC2=CC3=C(C=C2)NC(=O)N3)NC(=O)C4=CC=CN(C4=O)CC5=CC(=C(C=C5)F)F
Put shortly: (§1)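 Dounce homogenisation of K562 pellets in PBS pH 7.4 with 1 mM MgCl2 produced a crude extract, used at 1 mg/mL protein. Exposure to 10 μM compound lasted 30 min, and aliquots were then heated for 3 min across 48°C-58°C, pooled and brought to 0.5% NP-40 at 4°C. The supernatant after 21,000xg for 90 min was quantified by TMTpro 16plex LC-MS/MS with channel sums equalised. Duplicate values are given as log-two fold change in thermal stability relative to solvent controls.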

Compound in assay [2]: CC1=C(SC2=C1C(=N[C@H](C3=NN=C(N32)C)CC(=O)N)C4=CC=C(C=C4)Cl)C
Put shortly: as §1

Compound in assay [3]: Cc1sc2c(c1C)C(c1ccc(Cl)cc1)=N[C@@H](CC(=O)OC(C)(C)C)c1nnc(C)n1-2
Summed up: as §1

Compound in assay [4]: CC1=C2C(=CC=C1)N=C(N(C2=O)C3=CC=CC=C3C)CN4C=NC5=C(N=CN=C54)N
Put shortly: as §1

Compound in assay [5]: c1ccc([C@@H]2C[C@H]2NC2CCNCC2)cc1
Summed up:
as §1

Of roughly 8,800 targets only a part is listed; those with a hit were picked by preference. About 0.5% of all pairs of compound and target were hits. A number with no mark means an inactive call.

Sequence of UniProt Q6P3W2 (Q6P3W2 whole entry, looked up): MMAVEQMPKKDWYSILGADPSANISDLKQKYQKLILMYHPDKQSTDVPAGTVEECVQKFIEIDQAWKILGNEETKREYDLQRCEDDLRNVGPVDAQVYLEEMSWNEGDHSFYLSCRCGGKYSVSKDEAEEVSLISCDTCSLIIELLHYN
Sequence of UniProt Q08345 (Q08345 whole entry, looked up): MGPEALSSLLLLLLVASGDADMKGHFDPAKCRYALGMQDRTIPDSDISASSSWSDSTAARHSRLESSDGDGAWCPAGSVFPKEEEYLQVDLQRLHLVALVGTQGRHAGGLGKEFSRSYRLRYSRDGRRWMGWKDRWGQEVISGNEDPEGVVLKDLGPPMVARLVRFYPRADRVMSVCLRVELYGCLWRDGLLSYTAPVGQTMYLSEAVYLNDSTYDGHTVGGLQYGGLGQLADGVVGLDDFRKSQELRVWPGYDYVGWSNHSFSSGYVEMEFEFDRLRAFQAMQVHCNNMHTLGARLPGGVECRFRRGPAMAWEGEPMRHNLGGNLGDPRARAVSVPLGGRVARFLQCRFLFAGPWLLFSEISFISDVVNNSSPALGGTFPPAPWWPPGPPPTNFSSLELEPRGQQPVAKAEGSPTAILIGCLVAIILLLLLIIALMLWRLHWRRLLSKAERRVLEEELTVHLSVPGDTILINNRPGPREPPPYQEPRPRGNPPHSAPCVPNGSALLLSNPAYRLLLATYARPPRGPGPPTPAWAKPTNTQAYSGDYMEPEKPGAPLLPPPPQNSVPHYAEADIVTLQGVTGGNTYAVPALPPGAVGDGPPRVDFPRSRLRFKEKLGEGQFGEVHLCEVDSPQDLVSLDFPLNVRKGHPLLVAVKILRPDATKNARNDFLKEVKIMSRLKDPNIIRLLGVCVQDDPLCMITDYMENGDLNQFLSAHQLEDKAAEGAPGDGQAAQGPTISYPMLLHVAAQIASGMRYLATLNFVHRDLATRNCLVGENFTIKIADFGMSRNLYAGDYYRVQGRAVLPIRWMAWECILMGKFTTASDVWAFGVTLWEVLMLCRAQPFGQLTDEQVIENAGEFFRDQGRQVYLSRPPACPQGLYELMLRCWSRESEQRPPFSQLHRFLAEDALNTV
Sequence of UniProt P53355 (P53355 whole entry, looked up): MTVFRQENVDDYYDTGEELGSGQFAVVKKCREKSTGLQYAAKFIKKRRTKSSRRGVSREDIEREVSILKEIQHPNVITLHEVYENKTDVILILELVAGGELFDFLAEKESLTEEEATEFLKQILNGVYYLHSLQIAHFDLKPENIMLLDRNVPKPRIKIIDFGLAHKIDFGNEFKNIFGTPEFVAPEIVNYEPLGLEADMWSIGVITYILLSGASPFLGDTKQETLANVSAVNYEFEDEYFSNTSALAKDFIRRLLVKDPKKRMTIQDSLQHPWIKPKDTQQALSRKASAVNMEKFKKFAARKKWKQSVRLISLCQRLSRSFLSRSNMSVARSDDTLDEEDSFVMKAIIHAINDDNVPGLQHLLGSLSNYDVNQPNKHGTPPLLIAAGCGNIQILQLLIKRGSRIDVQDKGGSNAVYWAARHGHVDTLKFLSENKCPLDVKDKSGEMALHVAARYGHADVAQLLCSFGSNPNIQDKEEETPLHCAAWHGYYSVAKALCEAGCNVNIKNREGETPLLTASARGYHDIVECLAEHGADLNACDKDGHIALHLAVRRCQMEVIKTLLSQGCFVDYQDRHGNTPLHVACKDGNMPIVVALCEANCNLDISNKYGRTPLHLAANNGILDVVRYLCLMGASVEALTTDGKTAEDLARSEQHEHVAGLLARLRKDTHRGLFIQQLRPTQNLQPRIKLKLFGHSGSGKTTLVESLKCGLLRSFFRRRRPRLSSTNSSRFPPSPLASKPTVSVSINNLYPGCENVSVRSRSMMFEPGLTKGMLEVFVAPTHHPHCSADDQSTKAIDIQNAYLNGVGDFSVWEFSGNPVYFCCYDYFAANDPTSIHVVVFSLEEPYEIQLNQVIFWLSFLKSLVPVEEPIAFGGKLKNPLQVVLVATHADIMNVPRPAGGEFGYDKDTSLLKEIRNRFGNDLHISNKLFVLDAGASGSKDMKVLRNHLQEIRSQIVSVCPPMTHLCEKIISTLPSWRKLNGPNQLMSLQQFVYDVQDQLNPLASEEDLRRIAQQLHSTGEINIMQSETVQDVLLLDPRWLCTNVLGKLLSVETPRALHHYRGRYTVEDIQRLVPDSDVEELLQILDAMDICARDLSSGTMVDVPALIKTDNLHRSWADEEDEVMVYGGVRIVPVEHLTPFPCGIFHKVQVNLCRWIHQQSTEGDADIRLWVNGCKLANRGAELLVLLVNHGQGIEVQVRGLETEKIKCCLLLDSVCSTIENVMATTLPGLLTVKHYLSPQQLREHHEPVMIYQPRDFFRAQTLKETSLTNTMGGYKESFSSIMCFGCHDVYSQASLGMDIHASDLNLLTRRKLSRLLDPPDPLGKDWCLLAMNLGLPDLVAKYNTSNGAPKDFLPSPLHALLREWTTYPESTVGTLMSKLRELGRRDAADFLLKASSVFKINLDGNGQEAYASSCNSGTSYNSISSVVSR
Sequence of UniProt Q13948 (Q13948 whole entry, looked up): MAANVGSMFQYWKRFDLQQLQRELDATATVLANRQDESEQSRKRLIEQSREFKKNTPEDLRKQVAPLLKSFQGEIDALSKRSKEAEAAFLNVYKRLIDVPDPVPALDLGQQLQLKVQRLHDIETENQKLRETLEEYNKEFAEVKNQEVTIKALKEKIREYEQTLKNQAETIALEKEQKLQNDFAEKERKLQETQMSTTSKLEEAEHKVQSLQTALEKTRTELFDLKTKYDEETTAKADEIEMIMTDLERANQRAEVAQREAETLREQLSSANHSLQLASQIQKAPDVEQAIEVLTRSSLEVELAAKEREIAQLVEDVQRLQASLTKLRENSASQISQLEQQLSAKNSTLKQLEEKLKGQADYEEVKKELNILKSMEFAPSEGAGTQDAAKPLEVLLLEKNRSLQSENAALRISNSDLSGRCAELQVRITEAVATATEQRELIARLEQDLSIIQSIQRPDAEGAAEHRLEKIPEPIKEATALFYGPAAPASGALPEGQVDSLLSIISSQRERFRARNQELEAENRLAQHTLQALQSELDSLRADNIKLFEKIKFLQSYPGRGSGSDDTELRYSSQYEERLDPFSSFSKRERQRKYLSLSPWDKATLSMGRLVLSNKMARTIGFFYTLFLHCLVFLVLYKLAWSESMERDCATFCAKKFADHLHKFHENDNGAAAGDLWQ
Sequence of UniProt P51530 (P51530 whole entry, looked up): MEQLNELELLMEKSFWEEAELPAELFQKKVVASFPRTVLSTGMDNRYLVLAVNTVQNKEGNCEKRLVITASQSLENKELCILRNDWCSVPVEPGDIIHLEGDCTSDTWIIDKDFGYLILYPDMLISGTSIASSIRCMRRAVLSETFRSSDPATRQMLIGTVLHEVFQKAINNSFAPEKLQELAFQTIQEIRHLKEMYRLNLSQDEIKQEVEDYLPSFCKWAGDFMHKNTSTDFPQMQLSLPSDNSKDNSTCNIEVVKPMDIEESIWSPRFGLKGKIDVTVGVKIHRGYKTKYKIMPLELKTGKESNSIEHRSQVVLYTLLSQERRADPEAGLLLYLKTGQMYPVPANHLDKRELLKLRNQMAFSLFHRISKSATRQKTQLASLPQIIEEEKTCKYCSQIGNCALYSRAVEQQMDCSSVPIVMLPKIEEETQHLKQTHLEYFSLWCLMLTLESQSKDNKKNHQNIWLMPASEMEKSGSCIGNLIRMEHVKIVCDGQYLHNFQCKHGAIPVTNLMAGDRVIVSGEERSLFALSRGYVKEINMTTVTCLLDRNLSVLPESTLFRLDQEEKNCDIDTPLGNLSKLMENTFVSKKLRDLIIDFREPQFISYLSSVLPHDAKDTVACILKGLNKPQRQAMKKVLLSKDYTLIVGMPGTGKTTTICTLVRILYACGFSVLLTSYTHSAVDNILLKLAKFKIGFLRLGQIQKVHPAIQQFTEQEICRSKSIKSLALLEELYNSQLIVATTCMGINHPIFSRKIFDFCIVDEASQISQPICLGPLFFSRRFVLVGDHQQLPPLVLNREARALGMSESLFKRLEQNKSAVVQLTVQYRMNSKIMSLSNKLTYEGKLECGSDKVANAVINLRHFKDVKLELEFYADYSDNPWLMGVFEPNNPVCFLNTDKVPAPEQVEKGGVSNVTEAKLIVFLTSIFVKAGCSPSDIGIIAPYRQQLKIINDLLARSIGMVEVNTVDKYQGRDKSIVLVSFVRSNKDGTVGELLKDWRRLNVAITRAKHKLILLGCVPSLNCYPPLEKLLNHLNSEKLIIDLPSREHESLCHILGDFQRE
Sequence of UniProt Q6UX07 (Q6UX07 whole entry, looked up): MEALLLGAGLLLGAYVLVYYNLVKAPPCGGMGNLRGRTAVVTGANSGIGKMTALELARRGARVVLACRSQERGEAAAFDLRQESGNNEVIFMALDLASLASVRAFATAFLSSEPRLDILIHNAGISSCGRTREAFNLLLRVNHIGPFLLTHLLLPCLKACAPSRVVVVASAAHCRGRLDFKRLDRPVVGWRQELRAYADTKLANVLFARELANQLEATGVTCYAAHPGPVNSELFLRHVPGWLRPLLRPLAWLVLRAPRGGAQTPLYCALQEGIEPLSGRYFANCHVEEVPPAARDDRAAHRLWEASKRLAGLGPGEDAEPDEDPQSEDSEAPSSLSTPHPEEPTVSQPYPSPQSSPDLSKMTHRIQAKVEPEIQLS
Sequence of UniProt Q16527 (Q16527 whole entry, looked up): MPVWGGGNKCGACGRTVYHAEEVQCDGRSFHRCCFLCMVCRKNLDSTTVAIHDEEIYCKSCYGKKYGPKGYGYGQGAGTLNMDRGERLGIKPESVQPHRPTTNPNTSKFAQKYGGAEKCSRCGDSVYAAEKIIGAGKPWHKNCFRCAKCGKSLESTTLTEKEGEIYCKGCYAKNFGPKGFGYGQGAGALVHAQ
Sequence of UniProt O14810 (O14810 whole entry, looked up): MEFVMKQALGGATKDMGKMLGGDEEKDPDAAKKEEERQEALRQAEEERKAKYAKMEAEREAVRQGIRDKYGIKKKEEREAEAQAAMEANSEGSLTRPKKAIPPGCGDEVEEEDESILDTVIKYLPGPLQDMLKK

As for DHRS13 (UniProt Q6UX07), the results for the log2 fold change in assay [1], in assay [2] and in assay [3] were -0.13, 0.059 and -0.099, respectively.

For CSNK1A1 isoform 3 (UniProt P48729), in assay [3], the log2 fold change is 0.021.

CPLX1 (UniProt O14810): the results for the log2 fold change in assay [4] and in assay [3] were -0.08 and -0.239, respectively.

Regarding DDR1 isoform 5 (UniProt Q08345), the log2 fold change in assay [1] was -0.1; in assay [2], 0.057; in assay [3] it was -0.09; in assay [5] it was 0.135.

For CUX1 isoform 2 (UniProt Q13948), the log2 fold change was 0.03 in assay [4], 0.075 in assay [3] and 0.193 in assay [5].

Take DDAH1 (UniProt O94760): the log2 fold change in assay [4] was 0.005; in assay [3] it was 0.15; in assay [5] it was -0.072.

Consider CLASP2 (UniProt O75122), for which the log2 fold change in assay [1] was 0.16; in assay [2], -0.248; in assay [4] it was -0.105; in assay [5], 0.002.

DNA2 (UniProt P51530): the log2 fold change in assay [4] was 0.047; in assay [3] it was 0.072; in assay [5] it was 0.026.

With CYP2S1 isoform 2 (UniProt Q96SQ9), the log2 fold change in assay [4] is 0.033; in assay [3], -0.123.

On to CNK3/IPCEF1 isoform 2 (UniProt G9CGD6), for which the log2 fold change was -0.032 in assay [4], 0 in assay [3] and -0.817 in assay [5].

CSRP2 (UniProt Q16527): the log2 fold change in assay [1] was -0.031; in assay [2] it was -0.018; in assay [5] it was 0.003.

With DAPK1 isoform 3 (UniProt P53355), the log2 fold change in assay [4] was 0.035; in assay [3], 0.013; in assay [5], 0.039.

Consider DNM2 isoform 4 (UniProt P50570), for which the log2 fold change in assay [3] was 0.025; in assay [5], -0.043.

Regarding DESI2 (UniProt Q9BSY9), the log2 fold change in assay [4] is -0.142; in assay [5], -0.038.

In the case of DNAJC24 (UniProt Q6P3W2), the log2 fold change was 0.007 in assay [4], 0.024 in assay [3] and 0.055 in assay [5].
